# Laboratory results reported in PubChem BioAssay AID687001 (Broad Institute, 2013).
# Potency and affinity values are given separately. Values without a mark were called inactive. Where a call stands in place of a potency, no number is given. Calls of active or inactive are those of the source.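 Rule for the calls: active = signal-lowering compounds whose fitted half-maximal concentration is at or below twice the top tested dose in every run; inconclusive = runs disagree, flat 30 to 70% inhibition, or poor curve fit; inactive = the rest.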
# Biological target: Protein S100-A4 (Homo sapiens) (UniProt P26447)
# Sequence (P26447 whole entry, looked up): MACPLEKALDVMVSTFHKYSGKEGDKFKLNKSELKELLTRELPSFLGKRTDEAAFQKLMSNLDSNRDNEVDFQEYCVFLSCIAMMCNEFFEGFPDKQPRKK
# Experiment: human S100A4 peptide interaction inhibition curves – biochemical, fluorescence polarization, cherry-picked hits, dose response (AID 687001)
SMILES,outcome,"activity change, negative = inhibition"
CCCN1[C@H](CO)[C@H](c2ccc(C3=CCCCC3)cc2)[C@@H]1CNS(C)(=O)=O,inactive,–
C[C@@H]1CN([C@H](C)CO)C(=O)CCCn2cc(nn2)CO[C@H]1CN(C)S(=O)(=O)c1ccc(Oc2ccccc2)nc1,inactive,–
CCC(=O)N(C)C[C@H]1Oc2ncc(-c3ccc(C(=O)N(C)C)cc3)cc2C(=O)N([C@@H](C)CO)C[C@H]1C,inactive,–
O=C(CSc1ccsc1[N+](=O)[O-])NCc1ccccc1,inactive,–
CC(C)NC(=O)N(C)C[C@H]1Oc2ccc(NS(=O)(=O)c3ccc(F)cc3)cc2C(=O)N([C@H](C)CO)C[C@@H]1C,inactive,–
CN(C)C(CNC(=O)CCc1nc2cc(Cl)ccc2n(Cc2ccccc2)c1=O)c1ccccc1 (stereo unspecified),inactive,–
CCN1C(=O)[C@H]2[C@@H](c3ccc(-c4ccc5c(c4)OCO5)c(OC)c3)N[C@@](C)(C(=O)OC)[C@H]2C1=O,inactive,–
COc1cc(C(=O)NCCc2ncccc2C)ccc1OC1CCN(C(C)=O)CC1,inactive,–
CCCN(CCC)Cc1cc(=O)oc2cc(C)c(C)cc12,inactive,–
C=C[C@@H]1c2ccccc2N(S(=O)(=O)c2ccc(C)cc2)[C@H](c2ccccc2C(F)(F)F)C1(C#N)C#N,inactive,–
O=C(NCCC1=CCCCC1)c1ccc(Cl)c(S(=O)(=O)N2CCCCC2)c1,inactive,–
Cc1ccc(N2CCN(C(=O)c3[nH]c(C(F)(F)F)nc3-c3ccccc3)CC2)cc1,inactive,–
C[C@@H]1CCCCO[C@@H](CN(C)C(=O)Cc2ccccc2)[C@H](C)CN([C@@H](C)CO)C(=O)c2cc(NC(=O)Nc3ccc4c(c3)OCO4)ccc2O1,inactive,–
COc1cc2cnc(-c3ccccc3F)cc2cc1OC,inactive,–
O=C(CSc1ncnc2c1nnn2Cc1ccc(F)cc1)NCC1CCCO1 (stereo unspecified),inactive,–
Cc1ccc(S(=O)(=O)Nc2ccc3c(c2)C(=O)N([C@H](C)CO)C[C@@H](C)[C@@H](CN(C)S(=O)(=O)c2ccc(C)cc2)OCCCC[C@@H](C)O3)cc1,inactive,–
O=[N+]([O-])c1ccccc1CN1CCN(S(=O)(=O)Cc2ccccc2)CC1,inactive,–
CN(C)c1ccc(/C=C(\C#N)C(=O)OCC(=O)N(C)C2CCS(=O)(=O)C2)cc1 (stereo unspecified),–,128% [at 2.6 µM]
CC=Cc1ccc2n(c1=O)C[C@H]1[C@H](CO)[C@@H](C(=O)NCC3CC3)[C@@H]2N1Cc1cccnc1 (mixture of isomers),inactive,–
C=C1CCN([C@@H](Cc2ccccc2)C(=O)NC2CCN(Cc3ccccc3)CC2)S(=O)(=O)c2ccccc21,inactive,–
COc1c(Br)cc([N+](=O)[O-])c(OC)c1C(=O)NC(=O)Nc1c(Cl)cccc1Cl,inactive,–
COCc1cc(=O)[nH]c(SCC(=O)N2CCOCC2)n1,inactive,–
C[C@H](CO)N1C[C@H](C)[C@H](CN(C)Cc2ccccc2)Oc2c(NC(=O)CCCCCC(=O)Nc3ccccc3N)cccc2C1=O,inactive,–
O=C1CCc2cc(S(=O)(=O)N3CCCCC3)cc3c2N1CCC3,inactive,–
COc1ccc(NC(=O)Nc2cccc3c2O[C@H](CN(C)Cc2ccc4c(c2)OCO4)[C@@H](C)CN([C@@H](C)CO)C3=O)cc1,inactive,–
CC(=O)N1CC(C)Oc2ccc(S(=O)(=O)NC(CC(=O)O)c3ccccc3)cc21 (stereo unspecified),inactive,–
